In ChEMBL document CHEMBL3433997, “St. Jude Leishmania screening dataset” (2016) one finds inhibition data, which are given here for 33 compounds.

What all share (type): functional
Test [1] has as its target Solute carrier family 2, facilitated glucose transporter member 1 (Homo sapiens) (UniProt P11166). The test can be described thus: ST_JUDE_LEISH: Cytotoxicity at 2uM final concentration against transgenic Leishmania Mexicana promastigotes LmGLUT1 that are glucose transport deficient and complemented with the human glucose transporter GLUT1. Activity is measured by DNA content using SYBR green in vitro.

Test [2] concerns the target Hexose transporter 1 (Plasmodium falciparum) (UniProt O97467). The test can be described thus: ST_JUDE_LEISH: Cytotoxicity at 2uM final concentration against transgenic Leishmania Mexicana promastigotes LmPfHT that are glucose transport deficient and complemented with the Plasmodium falciparum hexose transporter. Activity is measured by DNA content using SYBR green in vitro.

Test [3] addresses Glucose transporter (Leishmania mexicana) (UniProt O61059). Briefly: ST_JUDE_LEISH: Cytotoxicity at 2uM final concentration against transgenic Leishmania Mexicana promastigotes LmGT2 that are glucose transport deficient and complemented with the L. Mexicana glucose transporter 2. Activity is measured by DNA content using SYBR green in vitro.

Chain of Solute carrier family 2, facilitated glucose transporter member 1 (Homo sapiens) (P11166 whole entry): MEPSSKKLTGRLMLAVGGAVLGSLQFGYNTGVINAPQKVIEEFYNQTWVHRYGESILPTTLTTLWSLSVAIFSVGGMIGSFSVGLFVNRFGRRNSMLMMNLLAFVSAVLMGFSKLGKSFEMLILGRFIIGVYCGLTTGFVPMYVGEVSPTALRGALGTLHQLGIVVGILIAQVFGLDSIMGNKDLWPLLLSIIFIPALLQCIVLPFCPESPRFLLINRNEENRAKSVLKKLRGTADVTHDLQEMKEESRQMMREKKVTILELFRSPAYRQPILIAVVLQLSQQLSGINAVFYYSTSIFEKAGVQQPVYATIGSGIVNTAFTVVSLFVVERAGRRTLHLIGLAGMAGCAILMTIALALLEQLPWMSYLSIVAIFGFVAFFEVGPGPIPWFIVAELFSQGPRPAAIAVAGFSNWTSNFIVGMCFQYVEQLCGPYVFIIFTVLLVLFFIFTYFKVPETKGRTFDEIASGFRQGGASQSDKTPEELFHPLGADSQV

With `Fc1cccc(Nc2nc(NCCc3ccc(Cl)cc3)nc(Nc3cccc(F)c3)n2)c1`, the inhibition – broadly, the change of the read-out against control, counted positive when it falls – was 2.39% in test [1], 2.12% in test [2] and -4.86% in test [3].
Turning to `Cc1cc(N2CCN(C(=O)OC(C)(C)C)CC2)ccc1N`, the inhibition worked out at 6.77% in test [1], 8.78% in test [2] and 7.39% in test [3].
In the same order, the values of `O=C(Nc1ccc(C(=O)OCC2CCCN3CCCCC23)cc1)c1ccc([N+](=O)[O-])cc1` (centres undefined) are -1.57%, 0.57% and 0.99%.
Turning to `N=C(N)NN=Cc1c[nH]c2ccc(-c3ccccc3)cc12`, the figures for the inhibition in test [1], in test [2] and in test [3] were 0.57%, 0.13% and 1.34%, respectively.
Regarding `CC(C)CN(C)c1ncnc2c1nc(-c1cncc(C#N)c1)n2CCNCc1ccccc1`, the inhibition in test [1] amounted to 3.34%; in test [2], 3.26%; in test [3], 4.39%.
Regarding `FC(F)c1nc2ccccc2n1-c1nc(N2CCOCC2)nc(N2CCOCC2)n1`, the inhibition in test [1] was found to be 2.11%; in test [2], 2.9%; in test [3], 3.12%.
For `O=C(NCCCCN1CCC(c2ccc([N+](=O)[O-])cc2)CC1)c1ccc(NC(=O)c2ccc(Cl)cc2)cc1`, the inhibition in test [1] is 4.18%; in test [2], 1.35%; in test [3], 4.06%.
The like results for `CC(C)c1ccc(CN2CCC(NC(=O)c3ccc(-c4cccc(Cl)c4)s3)CC2)cc1` were, in that order, 5.24%, 4.2% and 7.5%.
`O=C1COC2(CN1CC1CCN(Cc3ccc(O)c(Cl)c3)C1)c1ccccc1-c1ccccc12` (centres undefined): the inhibition in test [1] is -0.03%; in test [2], -0.11%; in test [3] it was -0.34%.
On to `O=C(Nc1cccc(-c2cccc(-c3nc4cc(C(F)(F)F)ccc4[nH]3)c2)c1)c1ccncc1`, for which the inhibition stood at 5.04% in test [1], 7.47% in test [2] and 2.56% in test [3].
In the case of `c1cc(CNCC2CCCO2)cc(-c2csc(-c3nc4ccccc4[nH]3)c2)c1` (centres undefined), the inhibition in test [1] is -1.5%; in test [2], 2.45%; in test [3], 2.04%.
In the case of `CCc1ccc(C(=O)NC(=O)c2ccccc2O)cc1`, the values for the inhibition in test [1], in test [2] and in test [3] were 3.44%, 3.45% and 3.61%, respectively.
Regarding `O=C(N[C@@H](Cc1ccccc1)C(=O)NCCN1CCOCC1)c1ccc(O)c(-c2ccc(Cl)c(Cl)c2)c1`, the figures for the inhibition in test [1], in test [2] and in test [3] were 2.33%, 2.47% and 4.35%, respectively.
In the same order, the values of `CC(Cc1ccc(C(=O)OCCOC(=O)c2ccc(CC(C)NCC(O)c3cccc(C(F)(F)F)c3)cc2)cc1)NCC(O)c1cccc(C(F)(F)F)c1` (centres undefined) are 1.7%, -0.31% and 2.65%.
The like results for `CCOc1c(Cl)cc(Cl)cc1CNCCCNc1nc2ccccc2[nH]1` were, in that order, 1.3%, 6.95% and 4.33%.
For the compound `O=S(=O)(c1ccc(Cl)cc1Cl)N1CCCCC(c2ccc(C(F)(F)F)cc2)=N1`, the inhibition in test [1] is 0.38%; in test [2], 0.43%; in test [3], 1.07%.
As to `Cc1nc2ccccc2n1C1CC2CCC(C1)N2CCC1(c2ccccc2)CCN(C(=O)Nc2ccc(C(F)(F)F)cc2)CC1` (centres undefined), the inhibition amounted to 4.65% in test [1], 4.07% in test [2] and 1.78% in test [3].
On to `Nc1nc(N)c2c(Cc3ccc(Br)cc3)cccc2n1`, for which the figures for the inhibition in test [1], in test [2] and in test [3] were 2.61%, 4.39% and 3.75%, respectively.
As to `CS(=O)(=O)Cc1ccc(Nc2nccc(-c3c(-c4cccc(C(=O)Nc5c(F)cccc5F)c4)nn4ccccc34)n2)cc1`, the inhibition in test [1] was 21.4%; in test [2], 10.2%; in test [3], 2.15%.
For the compound `Cc1cc(-c2ccc(CNCc3ccc(F)cc3)cc2)ccc1S(=O)(=O)NCCN1CCCC1`, the inhibition was 66.4% in test [1], 41.4% in test [2] and -2.93% in test [3].
On to `N#Cc1ccc(C(=O)Nc2cc(-c3cccc(O)c3)cc3[nH]ncc23)cc1`, for which the values for the inhibition in test [1], in test [2] and in test [3] were 2.57%, 2.33% and 0.89%, respectively.
As for `CSc1ccc(CN2CCC(NC(=O)c3ccc(-c4ccc(N(C)C)cc4)s3)CC2)cc1`, the inhibition in test [1] worked out at 1.5%; in test [2], 0.28%; in test [3], 2.99%.
`O=C(c1cc(-c2cccs2)n[nH]1)N1CCN(S(=O)(=O)c2ccc(Br)cc2)CC1`: the figures for the inhibition in test [1], in test [2] and in test [3] were 0.07%, 3.88% and 2.13%, respectively.
As to `COc1cc(OC)cc(-c2nnc(Sc3ccc(C#N)c([N+](=O)[O-])c3)n2C)c1`, the inhibition in test [1] was 9.51%; in test [2], 6.92%; in test [3], 5.47%.
Take `O=C(Cc1cccc(OCCCN(Cc2cccc(C(F)(F)F)c2Cl)CC(c2ccccc2)c2ccccc2)c1)NCc1ccco1`: the figures for the inhibition in test [1], in test [2] and in test [3] were -1.28%, 2.42% and -2.47%, respectively.
For the compound `c1ccc([C@H]2CN3CCSC3=N2)cc1`, the inhibition in test [1] was -0.53%; in test [2], 2.58%; in test [3], -0.34%.
Consider `O=S(=O)(NCCN1CCCC1)c1ccc(-c2ccc(CNCc3ccccc3)cc2)cc1`, for which the results for the inhibition in test [1], in test [2] and in test [3] were 2.85%, 1.2% and -0.93%, respectively.
In the case of `c1ccc2[nH]c(-c3ccc(-c4ccc(CN5CCC(N6CCCCC6)CC5)cc4)s3)nc2c1`, the inhibition in test [1] is 0.72%; in test [2], -0.81%; in test [3] it was -1.09%.
On to `COc1cc2c(cc1N(C(C)C)S(=O)(=O)c1sc3ccc(Cl)cc3c1C)CCNCC2`, for which the inhibition came out at 43.3% in test [1], 10.2% in test [2] and 3.21% in test [3].
For `CCCCOc1ccc(N2C(N)=NC(N)=NC2(C)C)cc1`, the values for the inhibition in test [1], in test [2] and in test [3] were 2.55%, 1.89% and 1.88%, respectively.
With `Cc1cc(CNCC(CCNc2cc(=O)c3ccccc3[nH]2)NCc2cc(Br)cc(Br)c2)oc1C` (centres undefined), the figures for the inhibition in test [1], in test [2] and in test [3] were 4.51%, 2.43% and 3.29%, respectively.
Take `O=C(Nc1cccc(CN2CCCN(Cc3ncc[nH]3)CC2)c1)c1ccc(-c2ccccc2)cc1`: the figures for the inhibition in test [1], in test [2] and in test [3] were 0.65%, 1.21% and 2.54%, respectively.
As to `CS(=O)(=O)NCCCNCc1cccc(-c2cccc(-c3nc4cc(C(F)(F)F)ccc4[nH]3)c2)c1`, the inhibition is -0.01% in test [1], -4.31% in test [2] and -1.5% in test [3].
